Among all 370,000 compounds or so, about 3,800 (1%) were called active. The sample holds actives, similar compounds and a random draw of the others, so the mix is not that of the screen. Values without a mark were called inactive. Cut-off read from the data, not from the text of the source: active = activation above about 7.8%; inactive = the rest.

The nature of the test: SMARCA2 (BRM) function activators, primary screen, cell-based, luminescence, high throughput (AID 652017).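 Note: 0% = vehicle wells and 100% = reference activator wells.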 The settings on record: MG213 cells, MMTV-luciferase reporter, dexamethasone, overnight; at 9.1 µM; stronger effect = higher value. A general note: A reporter such as luciferase makes a cellular process visible.
With `COc1ccc(OC)c(NC(=O)c2cccc(S(=O)(=O)N3CCN(C(C)=O)CC3)c2)c1`, the activation is -1.12%.

Consider `O=C(CSc1nc2c(c(=O)[nH]1)CCCC2)N1CCCCC1`, for which the activation is -4.24%.

In the case of `COc1cccc(N(C)C(=O)[C@@H](C)[C@@H](O)c2ccc3ccccc3c2)c1`, the activation was -2.05%.

In the case of `Cn1sc(=O)c2cc(S(=O)(=O)NC3CC3)ccc21`, the activation was 8.34% (active).

For `O=C(COC(=O)C1CC2C=CC1C2)Nc1ccccc1` (stereo not drawn), the activation is -3.49%.

For `O=S1(=O)CCC(NC(=S)SCc2ccccc2Br)C1` (stereo not drawn), the activation was -1.67%.

`O=C(CCCCO)c1ccc(O)c(Cl)c1`: the activation is -1.51%.

On to `COc1ccc(NC(=O)C(C)SCc2ccccc2)cc1` (stereo not drawn), for which the activation was -0.97%.

As to `CCCC(=O)N1c2ccc(-c3csc(N)n3)cc2CC1C` (stereo not drawn), the activation is 13.2% (active).

With `COc1ccc(C(=O)NCC[N+](C)(C)C)cc1`, the activation is -4.72%.

On to `CCn1c2ccc(F)cc2c2nnc(SCCN3CCOCC3)nc21`, for which the activation was 0.99%.

In the case of `COc1ccc(-n2c(COc3ccc(C)cc3)nnc2SCC(=O)Nc2ccc(Oc3ccccc3)cc2)cc1`, the activation was -5.92%.

As to `O=C(NCCc1ccco1)c1ccc(OCc2cn3ccccc3n2)cc1`, the activation was 6.76%.

In the case of `COc1ccc(Cl)cc1NC(=O)CN(C)CC(=O)Nc1ccc2c(c1)OCO2`, the activation was -3.2%.

Turning to `O=C(Cn1c(=O)sc2ccccc21)Nc1ccc2c(c1)OCCO2`, the activation was -0.22%.

`Cc1ccc(S(=O)(=O)NC2CCCCCC2)cc1C(N)=O`: the activation was -2.18%.

As to `FC(F)(F)c1cccc(-c2nc3ccccc3n2C(c2ccccc2)c2nc3ccccc3[nH]2)c1` (stereo not drawn), the activation is 9.93% (active).

For `COc1ccc2ccccc2c1CNCc1ccccn1`, the activation is 8.32% (active).

`Cc1cc(Br)cn2c(Cc3ccccc3C(F)(F)F)c(-c3ccc(C#N)cc3)nc12`: the activation is -1.52%.

Consider `COc1ccc(S(=O)(=O)N(C)C[C@H]2Oc3c(NC(=O)Nc4ccc5c(c4)OCO5)cccc3C(=O)N([C@H](C)CO)C[C@@H]2C)cc1`, for which the activation is -0.71%.

Consider `O=C(CNC(=O)c1cc2c(s1)CCC2)Nc1ccccc1Br`, for which the activation was 3.62%.

For the compound `Cc1ccc(C(=O)C2CCN(CC(=O)NCCC(C)C)CC2)cc1`, the activation is -3.11%.

For the compound `CC(OC(=O)c1cc2ccccc2o1)C(=O)Nc1ccc(N2CCOCC2)cc1` (stereo not drawn), the activation was -1.72%.

Consider `CN(C)/C=C/C(=O)c1cnc2sccn2c1=O`, for which the activation was -3.44%.

For `CCOC(=O)[C@]12CCCC3=C1N(CCC3)C(=O)[C@@H](CC(=O)N1CCSCC1)C2`, the activation is -1.03%.

For the compound `O=[N+]([O-])c1ccc(CN2CC(N3CC=CC3)CS2(=O)=O)cc1` (stereo not drawn), the activation is -2.21%.

Take `COC(=O)c1cccc(Cn2ccc3ccc(-c4ccc5ccn(C(=O)c6ccccc6C)c5c4)cc32)c1`: the activation is -2.21%.

For the compound `COc1ccc(-n2c(SCC(=O)NC3CCCC3)nnc2-c2ccncc2)cc1`, the activation is -4.56%.

With `C/C(=N\c1nc2ccccc2n1C)c1cc(Cl)ccc1O`, the activation was 0.8%.

With `COC(=O)C1C(=O)c2c([nH]c(C(=O)OCCSC)c2C)CC1C` (stereo not drawn), the activation was 15.2% (active).

In the case of `COC(=O)c1cc2c(N)c(C(=O)c3ccc(Cl)cc3)sc2nc1C(OC)OC`, the activation is -4.26%.

Consider `COc1cc(NC(=O)C2CCCN(S(=O)(=O)c3ccc(C(C)(C)C)cc3)C2)cc(OC)c1` (stereo not drawn), for which the activation is 2.08%.

Consider `CC(C)Cc1nnc(NC(=O)CCNC(=O)c2ccccc2Cl)s1`, for which the activation was 9.18% (active).

With `COC(=O)C[C@@H]1CC[C@H]2[C@@H](COc3ccc(NS(=O)(=O)CC(F)(F)F)cc3C(=O)N2C)O1`, the activation was -3.47%.

For the compound `O=C(CN1CCC(NC(=O)NCc2ccccc2)CC1)Nc1ccc2c(c1)OCCO2`, the activation was 0.31%.

For `O=C(CSc1cccc[n+]1[O-])c1ccc(-c2ccccc2)cc1`, the activation was 1.84%.

For `COc1ccccc1Nc1nnc(SC(C)C(=O)NC2CC2)s1` (stereo not drawn), the activation is -2.93%.

Consider `Cc1ccc(S(=O)(=O)NCc2nc3ccccc3c(=O)n2N)cc1`, for which the activation is -5.01%.

For the compound `CCOC(=O)CCCNC(=O)COC(=O)c1cc(Br)c(Br)s1`, the activation is -1.12%.

Consider `Cc1ccc(C(=O)CSc2ccccc2C(=O)O)cc1`, for which the activation is 9.24% (active).

For `CC1CCC(NS(=O)(=O)c2ccc3c(c2)CC(=O)N3)CC1` (stereo not drawn), the activation is -2.52%.

For `C[C@H](C(=O)N(C)c1ccccc1)[C@@H](O)c1ccc(Cl)cc1`, the activation was -0.55%.

As for `O=C(CSc1nc2ccccc2[nH]1)c1cccs1`, the activation is 8.32% (active).

As to `Cc1nc2ccccc2nc(=O)c1NNc1ccc([N+](=O)[O-])cc1`, the activation was 2.04%.

With `CC[C@@H](CCC(=O)N(c1ccccc1)c1ccccc1)C1CC1`, the activation was -5.25%.

In the case of `Cc1cc(Br)cn2c(Cc3ccccc3C(F)(F)F)c(-c3ccc(Cl)cc3)nc12`, the activation is 3.06%.

`Nc1[nH]c(/C=C2/CCCCC2n2[nH]c(=O)n(-c3ccccc3)c2=O)c(Cc2ccccc2)[n+]1Cc1ccccc1` (stereo not drawn): the activation is -4.04%.

As for `COc1ccccc1C1=CC(=O)CCC1`, the activation was 1.01%.

As for `CCOC(=O)c1c(C)[nH]c(C2=NNC(=NC(C)COC)SC2)c1C` (stereo not drawn), the activation is 10.5% (active).

In the case of `N#Cc1c(/N=C/N2CCCC2)oc(-c2ccccc2)c1-c1ccccc1`, the activation is 1.32%.

As for `CC(=O)c1cc(CN2CCC(n3nccc3NC(=O)c3ccccc3Cl)CC2)cs1`, the activation is -2.24%.

As to `O=S1(=O)C[C@@H](N2CCN(CCO)CC2)[C@H](COCc2ccccc2)N1`, the activation is -4.94%.

On to `CCOc1ccc(-n2c(SCC(=O)Nc3cc(C)c(NC(=O)c4ccccc4)cc3OC)nnc2-c2cccs2)cc1`, for which the activation is -4.31%.

Regarding `CC(=O)c1sc(N/N=C\c2ccc(C)cc2)nc1C`, the activation is 13.4% (active).

Consider `CCCOc1ccc(-c2nc(N)n[nH]2)cc1`, for which the activation is 8.06% (active).

With `C#CCCN([C@H](C(=O)OC)C(C)C)S(=O)(=O)c1ccc(F)cc1Br`, the activation is 0.37%.

Take `O=C(C1CCC1)N1CCN(S(=O)(=O)c2ccc([N+](=O)[O-])cc2)CC1`: the activation is 9.83% (active).

On to `COC(=O)[C@H](C(C)C)N(CCc1cn(Cc2ccccc2)nn1)S(=O)(=O)c1ccc(F)cc1Br`, for which the activation is -6.28%.

The values are drawn from PubChem BioAssay AID652017 (The Scripps Research Institute Molecular Screening Center, 2013).
